Structures can show the parent of a compound that is named as a salt. ± gives the standard deviation.
Tested on: Danio rerio Tg(wt1b:EGFP) embryo, pronephros
Experiment: glomerular separation, fold change vs DMSO control; higher = glomeruli further apart (abnormal)
Details: 25 µM; exposure: 24-48 hpf
Summary of the method: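 From 24 to 48 hpf, at 28.5°C, dechorionated Tg(wt1b:EGFP) zebrafish embryos sat in HEPES-buffered E3 with 0.003% PTU carrying 25 μM compound and 0.5% DMSO. Their pronephroi were imaged dorsally in 96-well plates filled with agarose, using 470 nm light and 10 z-slices. A Fiji macro measured distances and angles between 16 reference points that were set manually on maximum projections, and any value more than 2 SD from its feature mean was excluded. Features are expressed as fold change relative to the mean of DMSO-treated embryos imaged on the same day.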

| Structure (SMILES) | glomerular separation |
| --- | --- |
| O=P1(NCCCl)OCCCN1CCCl (centres undefined) [Ifosfamide] | 1.05 ± 0.39 |
| C[C@]12CC[C@@H]3c4ccc(OC(=O)N(CCCl)CCCl)cc4CC[C@H]3[C@@H]1CC[C@@H]2O [Estramustine] | 2.15 ± 0.79 |
| CNCC(O)c1ccc(O)cc1 (racemic) [(+,-)-Synephrine] | 1.01 ± 0.41 |
| C[C@]12CCC(=O)C=C1CC[C@@H]1[C@@H]2C(=O)C[C@]2(C)C(=O)CC[C@@H]12 [Adrenosterone] | 0.651 ± 0.16 |
| CC(C)C[C@H](CN)CC(=O)O [Pregabalin] | 1.1 ± 0.25 |
| C[N+]1(C)CCOC(O)(c2ccc(-c3ccc(C4(O)C[N+](C)(C)CCO4)cc3)cc2)C1 (centres undefined) [Hemicholinium bromide] | 0.878 ± 0.14 |
| CC(=O)OC1CN2CCC1CC2 (centres undefined) [Aceclidine Hydrochloride] | 0.978 ± 0.38 |
| C=CCN1CC[C@]23c4c5ccc(O)c4O[C@H]2C(=O)CC[C@@]3(O)[C@H]1C5 [Naloxone hydrochloride] | 0.981 ± 0.33 |
| NC(=O)C[S+]([O-])C(c1ccccc1)c1ccccc1 (centres undefined) [Modafinil] | 1.04 ± 0.25 |
| O=[N+]([O-])O[C@@H]1CO[C@H]2[C@@H]1OC[C@@H]2O [Isosorbide mononitrate] | 0.951 ± 0.48 |
| CNC(C)(C)Cc1ccccc1 [Mephentermine hemisulfate] | 0.946 ± 0.41 |
| C#C[C@]1(O)CC[C@H]2[C@@H]3CCC4=CC(=O)CCC4=C3C=C[C@@]21CC [Gestrinone] | 1.64 ± 0.91 |
| CN1[C@@H]2CC[C@H]1C[C@@H](OC(=O)[C@H](CO)c1ccccc1)C2 [Hyoscyamine (L)] | 0.956 ± 0.51 |
| CCCC(C)(COC(N)=O)COC(=O)NC(C)C (centres undefined) [Carisoprodol] | 0.877 ± 0.24 |

Source: the supplement of paper PMC7366291
